# Experimental data: the supplement of paper PMC9135407
# Several values for one entry are separate records, joined by “and”; a condition that tells them apart may be missing. Identical values can stand only once. Counter-ions that a name gives are not always drawn. The campaign covered roughly 5,800 compounds. About 620 (11%) showed activity. The sample holds actives, similar compounds and a random draw of the others, so the mix is not that of the screen. Values without a mark were called inactive.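 Rule for the calls: active = score above a cut-off or among the top three wells of a plate; in these data no inactive exceeds 0.85.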
# Tested on: primary human hepatic stellate cells (donor 1)
# Experiment: scaled lipid accumulation score (0 = DMSO-like, 1 = nortriptyline-like); higher = stronger HSC inactivation (lipid re-accumulation), active = hit call of the paper
# Conditions: 48 h
# [1] = library stock concentration: 1 mM
# [2] = library stock concentration: 3.33 mM
# [3] = library stock concentration: 10 mM
# [4] = library stock concentration: 80 uM
# [5] = library stock concentration: 400 uM
# [6] = library stock concentration: 2 mM
# [7] = library stock concentration: 6.2 mM
# [8] = library stock concentration: 5.1 mM
# [9] = library stock concentration: 13.5 mM
compound,measurement,setting,value
"CCCCC/C=C\C/C=C\CCCC/C=C\CCCC(=O)O [5(Z),11(Z),14(Z)-Eicosatrienoic Acid]",scaled lipid accumulation score,[1],≤ 0
CC(S)C(=O)NCC(=O)O (stereo not drawn) [Tiopronin],scaled lipid accumulation score,[2],≤ 0
same,scaled lipid accumulation score,[3],≤ 0
CC(S)C(=O)NCC(=O)O (stereo not drawn),scaled lipid accumulation score,[3],≤ 0
CCCCCCCC/C=C\CCCCCCCCCCCC(=O)O [13(Z)-Docosenoic Acid],scaled lipid accumulation score,[1],0.016
"CCC(CO)Nc1nc(NCc2ccccc2)c2ncn(C(C)C)c2n1 [Roscovitine, (S)-Isomer]",scaled lipid accumulation score,[2],≤ 0
CC1(C)S[C@@H]2[C@H](/N=C/N3CCCCCC3)C(=O)N2[C@H]1C(=O)O,scaled lipid accumulation score,[3],≤ 0
CCCCC[C@@](C)(O)/C=C/[C@H]1C=CC(=O)[C@@H]1C/C=C\CCCC(=O)O [15(R)-15-methyl Prostaglandin A2],scaled lipid accumulation score,[1],≤ 0
"CCCCc1c(-c2ccc(O)cc2)[nH]c2nccnc12 [Aloisine A, RP107]",scaled lipid accumulation score,[2],≤ 0
O=C(O)COc1cccc(-c2ocnc2-c2nc(-c3ccccc3)c(-c3ccccc3)o2)c1,scaled lipid accumulation score,[3],≤ -0.006
OCCOCCN1CCN(C2=Nc3ccccc3Sc3ccccc32)CC1 [Quetiapine fumarate],scaled lipid accumulation score,library stock concentration: 2.3 mM,0.28
O=C(O)C=CC(=O)O.OCCOCCN1CCN(C2=Nc3ccccc3Sc3ccccc32)CC1.OCCOCCN1CCN(C2=Nc3ccccc3Sc3ccccc32)CC1 [Quetiapine Fumarate],scaled lipid accumulation score,[3],1.06 (active)
OCCOCCN1CCN(C2=Nc3ccccc3Sc3ccccc32)CC1 [Quetiapine],scaled lipid accumulation score,library stock concentration: 5.2 mM,≤ 0
OCCOCCN1CCN(C2=Nc3ccccc3Sc3ccccc32)CC1 [Quetiapine Fumarate],scaled lipid accumulation score,[2],0.061
CN1CCN(C2=Nc3ccccc3Sc3ccc(Cl)cc32)CC1 [Clothiapine],scaled lipid accumulation score,library stock concentration: 5.8 mM,0.413
OCCOCCN1CCN(C2=Nc3ccccc3Sc3ccccc32)CC1,scaled lipid accumulation score,[3],0.251
CCCCC[C@@H](O)/C=C/[C@H]1C(=O)C[C@H](O)[C@@H]1C/C=C\CCCC(=O)O [15(R)-Prostaglandin D2],scaled lipid accumulation score,[1],≤ 0
O=C([O-])[C@H]1/C(=C/CO)O[C@@H]2CC(=O)N21.[Li+] [Clavulanate lithium],scaled lipid accumulation score,library stock concentration: 9.7 mM,≤ 0
CCS(=O)(=O)Nc1ccc2[nH]c(O)c(C(=Nc3ccc(CN4CCCCC4)cc3)c3ccccc3)c2c1 [Hesperadin],scaled lipid accumulation score,[2],≤ 0
same,scaled lipid accumulation score,[3],0.147
Cl.N=C(N)NCCC[C@H](N)C(=O)O,scaled lipid accumulation score,[3],≤ 0
O=S(=O)(O)Oc1ccc(C(c2ccc(OS(=O)(=O)O)cc2)c2ccccn2)cc1 [Sodium Picosulfate],scaled lipid accumulation score,[2],≤ 0
same,scaled lipid accumulation score,[3],≤ -0.001
Cc1ccc(C(=O)Nc2cccc(C(F)(F)F)c2)cc1Nc1nc(-c2cccnc2)nc2c1cnn2C [listing 1 of 2 here],scaled lipid accumulation score,[2],0.942 (active)
same,scaled lipid accumulation score,[3],0.959 (active)
Cc1ccc(C(=O)Nc2cccc(C(F)(F)F)c2)cc1Nc1nc(-c2cccnc2)nc2c1cnn2C [listing 2 of 2 here],scaled lipid accumulation score,[4],≤ -0.016
same,scaled lipid accumulation score,[5],≤ -0.016
same,scaled lipid accumulation score,[6],≤ -0.016
same,scaled lipid accumulation score,[3],0.726
Cc1ccc(C(=O)Nc2cccc(C(F)(F)F)c2)cc1Nc1cncc(C(N)=O)c1,scaled lipid accumulation score,[4],≤ 0
same,scaled lipid accumulation score,[5],0.035
same,scaled lipid accumulation score,[6],≤ 0
same,scaled lipid accumulation score,[3],0.142
"Nc1ncnc2c1ncn2[C@@H]1O[C@H](COP(=O)(O)CP(=O)(O)OP(=O)(O)O)[C@H](O)C1O (stereo partly drawn) [alpha,beta-Methylene adenosine 5'-triphosphate dilithium]",scaled lipid accumulation score,[3],0.242
CCCCC/C=C\C/C=C\C/C=C\C/C=C\CCCC(=O)S[C@H](COCCCCCCCCCCCCCCCC)COP(=O)([O-])OCC[N+](C)(C)C [Arachidonoyl thio-PC],scaled lipid accumulation score,[1],≤ 0
CC(/C=C/C(=O)NO)=C\[C@@H](C)C(=O)c1ccc(N(C)C)cc1 [Trichostatin-A],scaled lipid accumulation score,library stock concentration: 16.5 mM,0.589
CC(C=CC(=O)NO)=CC(C)C(=O)c1ccc(N(C)C)cc1 (stereo not drawn) [Trichostatin A (TSA)],scaled lipid accumulation score,[2],0.515
same,scaled lipid accumulation score,[3],0.663
CC(/C=C/C(=O)NO)=C\[C@@H](C)C(=O)c1ccc(N(C)C)cc1 [Trichostatin A],scaled lipid accumulation score,[1],0.793 (active)
CCCSc1nc(N[C@@H]2C[C@H]2c2ccc(F)c(F)c2)c2nnn([C@@H]3C[C@H](OCCO)[C@@H](O)[C@H]3O)c2n1 [Ticagrelor],scaled lipid accumulation score,[2],≤ 0
same,scaled lipid accumulation score,[3],0.193
CSc1nc(N)c2ncn([C@@H]3O[C@H](COP(=O)(O)OP(=O)(O)O)[C@H](O)C3O)c2n1 (stereo partly drawn),scaled lipid accumulation score,[3],0.082
CO/N=C1\C[C@]2(C[C@@H]3C[C@@H](C/C=C(\C)C[C@@H](C)/C=C/C=C4\CO[C@@H]5[C@H](O)C(C)=C[C@@H](C(=O)O3)[C@]45O)O2)O[C@H](/C(C)=C/C(C)C)[C@H]1C,scaled lipid accumulation score,[3],≤ 0
"OC[C@H]1O[C@@H](n2cnc3c(N[C@H]4CCC[C@@H]4O)ncnc32)[C@@H](O)C1O (stereo partly drawn) [Adenosine, N-(2-hydroxycyclopentyl)-, (1S-trans)- [CAS]]",scaled lipid accumulation score,[3],≤ 0
CN(C)CCC[C@@]1(c2ccc(F)cc2)OCc2cc(C#N)ccc21,scaled lipid accumulation score,[3],0.614
Br.CN(C)CCCC1(c2ccc(F)cc2)OCc2cc(C#N)ccc21 (stereo not drawn) [Citalopram hydrobromide],scaled lipid accumulation score,[3],0.952 (active)
CN(C)CCC[C@@]1(c2ccc(F)cc2)OCc2cc(C#N)ccc21 [Escitalopram],scaled lipid accumulation score,[7],0.197
CN(C)CCCC1(c2ccc(F)cc2)OCc2cc(C#N)ccc21 (stereo not drawn) [Citalopram Hydrobromide],scaled lipid accumulation score,,≤ 0
CN(C)CCCC1(c2ccc(F)cc2)OCc2cc(C#N)ccc21 (stereo not drawn) [Citalopram hydrobromide],scaled lipid accumulation score,[3],0.259 and 0.597
CN(C)CCC[C@@]1(c2ccc(F)cc2)OCc2cc(C#N)ccc21 [Escitalopram Oxalate],scaled lipid accumulation score,[2],≤ 0
same,scaled lipid accumulation score,[3],0.644
CN(C)CCCC1(c2ccc(F)cc2)OCc2cc(C#N)ccc21 (stereo not drawn) [Citalopram],scaled lipid accumulation score,[7],0.446 and 0.566
same,scaled lipid accumulation score,[3],0.51
"CCCCCCCCC#CCC#CCC#CCCCC(=O)O [5,8,11-Eicosatriynoic acid]",scaled lipid accumulation score,[1],≤ -0.021
"CCCCCCCCC#CCC#CCC#CCCCC(=O)O [5,8,11-Eicosatriynoic Acid]",scaled lipid accumulation score,[1],0.059
CCCCCCCCCCCCCCCC(=O)N[C@@H](COP(=O)(O)O)C(=O)O,scaled lipid accumulation score,[1],≤ -0.021
O=C(CCc1ccncc1)NNC(=O)N1Cc2ccccc2Oc2ccc(Cl)cc21,scaled lipid accumulation score,[3],0.105
CN(C)CC[C@@H](c1ccc(Cl)cc1)c1ccccn1 [Dexchlorpheniramine maleate],scaled lipid accumulation score,[8],≤ 0
CN(C)CCC(c1ccc(Br)cc1)c1ccccn1 (stereo not drawn) [Brompheniramine maleate],scaled lipid accumulation score,,0.343
same,scaled lipid accumulation score,[3],0.275
CN(C)CC[C@@H](c1ccc(Cl)cc1)c1ccccn1,scaled lipid accumulation score,[3],0.377
CN(C)CCC(c1ccc(Br)cc1)c1ccccn1 (stereo not drawn) [Brompheniramine hydrogen maleate],scaled lipid accumulation score,[2],0.182
same,scaled lipid accumulation score,[3],0.583
CN(C)CCC(c1ccc(Cl)cc1)c1ccccn1 (stereo not drawn) [Chlorpheniramine maleate],scaled lipid accumulation score,,0.469
same,scaled lipid accumulation score,library stock concentration: 7.3 mM,0.251
CN(C)CCC(c1ccc(Cl)cc1)c1ccccn1 (stereo not drawn) [Chlorpheniramine],scaled lipid accumulation score,[3],≤ 0
CN(C)CCC(c1ccc(Cl)cc1)c1ccccn1 (stereo not drawn) [Chlorpheniramine Maleate],scaled lipid accumulation score,[2],0.106
same,scaled lipid accumulation score,[3],≤ 0
CN(C)CC[C@@H](c1ccc(Cl)cc1)c1ccccn1 [Chlorpheniramine (s) maleate],scaled lipid accumulation score,[8],0.181
same,scaled lipid accumulation score,[3],0.005
CN(C)CCC(c1ccc(Br)cc1)c1ccccn1.O=C(O)/C=C\C(=O)O (stereo not drawn),scaled lipid accumulation score,[3],0.9 (active)
"CN(C)CCC(c1ccc(Br)cc1)c1ccccn1 (single isomer, unassigned; (+)) [(+)-Brompheniramine maleate]",scaled lipid accumulation score,[3],0.351
CN(C)CCC(c1ccc(Cl)cc1)c1ccccn1.O=C(O)/C=C\C(=O)O (stereo not drawn),scaled lipid accumulation score,[3],0.891 (active)
CCOc1nc2cccc(C(=O)OC(C)OC(=O)OC3CCCCC3)c2n1Cc1ccc(-c2ccccc2-c2nn[nH]n2)cc1 (stereo not drawn) [Candesartan Cilexetil],scaled lipid accumulation score,[2],≤ 0
same,scaled lipid accumulation score,[3],≤ 0
CCOc1nc2cccc(C(=O)OC(C)OC(=O)OC3CCCCC3)c2n1Cc1ccc(-c2ccccc2-c2nn[nH]n2)cc1 (stereo not drawn) [Candesartan cilextil],scaled lipid accumulation score,[3],≤ -0.027
C/C=C/c1ccc(OC)cc1 [Anethole],scaled lipid accumulation score,[3],0.104
same,scaled lipid accumulation score,[9],≤ 0
"C/C=C/c1ccc(OC)cc1 [Anethole, trans-]",scaled lipid accumulation score,[9],≤ -0.006
CCCCC/C=C\C\C=C/C=C/C=C/[C@@H](SC[C@H](N)C(=O)O)[C@@H](O)CCCC(=O)O [Leukotriene E4],scaled lipid accumulation score,library stock concentration: 100 uM,0.015
C[C@]1(c2nc3c(C(N)=O)cccc3[nH]2)CCCN1 [Veliparib (ABT-888)],scaled lipid accumulation score,[2],≤ 0
same,scaled lipid accumulation score,[3],≤ 0
C[C@]1(c2nc3c(C(N)=O)cccc3[nH]2)CCCN1 [Veliparib],scaled lipid accumulation score,[4],0.0075
same,scaled lipid accumulation score,[5],≤ -0.0045
same,scaled lipid accumulation score,[6],≤ -0.0045
same,scaled lipid accumulation score,[3],≤ -0.0045
CCCCCCCC/C=C\C/C=C\C/C=C\CCCC(=O)O [Mead acid (20:3 n-9)],scaled lipid accumulation score,[1],0.025
NC(=O)CCC/C=C\C[C@@H]1[C@@H](/C=C/[C@@H](O)CCc2ccccc2)[C@H](O)C[C@@H]1O [17-phenyl trinor Prostaglandin F2.alpha. amide],scaled lipid accumulation score,[1],≤ 0
